A selection: hits, their analogues and other compounds. The true share with any hit is near 1.7%.
HTR5A inv ag = HTR5A inverse agonism, opioid heterodimer counter-screen; P47898; HTR5A cell line, luminescence; inhibition, % at 9.3 µM; actives 0.083% (n = 340,000); in the data active means inhibition mostly above about 23%, no sharp cut-off; inactive means mostly below about 18%
Target sequence (P47898 whole entry, looked up): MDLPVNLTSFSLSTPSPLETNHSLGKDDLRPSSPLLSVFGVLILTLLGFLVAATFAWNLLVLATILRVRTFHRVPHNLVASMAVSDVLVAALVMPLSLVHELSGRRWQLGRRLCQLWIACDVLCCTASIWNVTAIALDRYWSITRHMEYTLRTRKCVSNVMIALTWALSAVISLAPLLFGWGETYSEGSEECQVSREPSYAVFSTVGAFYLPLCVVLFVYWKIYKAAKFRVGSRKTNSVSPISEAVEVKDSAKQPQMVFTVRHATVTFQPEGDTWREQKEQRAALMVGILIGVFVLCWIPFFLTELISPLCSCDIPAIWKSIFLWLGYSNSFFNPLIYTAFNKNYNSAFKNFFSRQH
MOR-DOR inv ag = mu-delta opioid heterodimer inverse agonism | P35372+P41143 | cell-based MOR-DOR heterodimer luminescence | inhibition, % at 9.3 µM | actives 0.21% (n = 340,000) | AID 504357; in the data active means inhibition above about 22%, passing the limit was not always enough
V-ATPase pHluor = regulators of yeast V-ATPase proton transport | response, % at 10 µM | actives 0.37% (n = 350,000) | S. cerevisiae, pHLuorin cytosolic pH fluorescence | AID 504577; in the data active means response mostly above about 7.3%, no sharp cut-off; inactive means mostly below about 5.4%; further: actives read high
HTR5A ag = counter-screen for OPRM1-OPRD1 agonists: human HTR5A agonism; P47898; HTR5A agonist assay, luminescence, cell-based; activation, % at 9.3 µM; actives 0.61% (n = 340,000); AID 504692; in the data active means activation mostly above about 9.5%, no sharp cut-off; inactive means mostly below about 7.6%
OPRM1-OPRD1 ag = agonists of human mu-delta opioid receptor heterodimerization. P35372+P41143. cells, OPRM1-OPRD1 heterodimerization, luminescence. activation, % at 9.3 µM. actives 0.3% (n = 340,000). AID 504326; in the data active means activation above about 18%
beta cell repl = MIN6 beta-cell proliferation induction; MIN6 cells proliferation, ATPlite luminescence, 48 h; cells starved in 0.2% serum; 100% = growth in 10% serum; proliferation, % at 10 µM; actives 0.29% (n = 330,000); AID 2380;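 active means compounds whose signal lies at least 3.5 SD above the mean of all wells on their plate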
OPRM1-D1 inv cf = confirmation of human OPRM1-OPRD1 heterodimerization inverse agonists. actives 20% (n = 580). cells expressing OPRM1/OPRD1 heterodimer, luminescence. AID 504900. shares compounds with MOR-DOR inv ag. inhibition, % at 9.3 µM; in the data active means inhibition above about 32%
HTR5A inv ctr2 = counter-screen for OPRM1-OPRD1 inverse agonists: human HTR5A inverse agonism; HTR5A-expressing cells, luminescence; 580 tested, under 10 active; shares compounds with MOR-DOR inv ag; inhibition, % at 9.3 µM; AID 504914; call rule not given here
Of the large screens only hits and unclear results are named; the others gave an inactive call (follow-up assays come after a bar, where shown).

CSC1=C(C#N)C(c2ccccc2C)C(C#N)=C(N)N1 (stereo not drawn)	MOR-DOR inv ag 38 | OPRM1-D1 inv cf inactive | HTR5A inv ctr2 inactive
O=C(COC(=O)c1ccc(CO)cc1)c1ccc(S(=O)(=O)N2CCCCC2)cc1	MOR-DOR inv ag 38 | OPRM1-D1 inv cf inactive | HTR5A inv ctr2 inactive
NC(=O)c1cc(S(=O)(=O)NCCc2ccccc2)cs1	none
COCCN(C(=O)COC(=O)c1ccc(C)o1)c1c(N)n(Cc2ccccc2)c(=O)[nH]c1=O	none
CC1CCCN(S(=O)(=O)c2coc(C(N)=O)c2)C1 (stereo not drawn)	none
Cc1cc(C)c(C)c(S(=O)(=O)NC(C(=O)NCCc2ccco2)C(C)C)c1C (stereo not drawn)	none
Cn1c(N=Nc2ccccc2)nc2ccccc21	MOR-DOR inv ag 43.1 | OPRM1-D1 inv cf inactive | HTR5A inv ctr2 inactive
COC(=O)c1ccc(C)c(-n2c(=O)n(Cc3ccccc3)c(=O)c3[nH]cnc32)c1	MOR-DOR inv ag 52 | OPRM1-D1 inv cf inactive | HTR5A inv ctr2 inactive
Cc1ccc(C)c(NC(=S)NC(NC(=O)N(C)C)C(Cl)(Cl)Cl)c1 (stereo not drawn)	none
Cc1cc(C(=O)NNc2ccc(Cl)cc2)no1	MOR-DOR inv ag 35 | OPRM1-D1 inv cf inactive | HTR5A inv ctr2 inactive
COc1cc(-n2nc(C)c3c2OC(N)=C(C#N)C3c2ccccc2)c(Cl)c(Br)c1O (stereo not drawn)	MOR-DOR inv ag 34.2 | OPRM1-D1 inv cf inactive | HTR5A inv ctr2 inactive
Cc1sc(-c2ccccn2)nc1OC(=O)c1ccc(Cl)c(Cl)c1	none
C=CCNC(=S)NCCCCC1NC(=S)N(CC=C)C1=O (stereo not drawn)	MOR-DOR inv ag 24.7 (no result: V-ATPase pHluor) | OPRM1-D1 inv cf inactive | HTR5A inv ctr2 inactive
O=C(COC(=O)C1CCN(S(=O)(=O)c2cccs2)CC1)c1cc2ccccc2o1	MOR-DOR inv ag 58 | OPRM1-D1 inv cf inactive | HTR5A inv ctr2 inactive
CCOC(=O)c1c[nH]c2nc(C)ccc2c1=O	none
CC(C)(C)c1cc(C(=O)NCC(=O)OCC(=O)c2cccc([N+](=O)[O-])c2)cc(C(C)(C)C)c1	MOR-DOR inv ag 46.3 | OPRM1-D1 inv cf 37.3 | HTR5A inv ctr2 52.2
O=C(NCc1ccco1)c1cc2ccccc2o1	none
CCN(CC)C(=O)CN1C(=O)C(=O)c2ccccc21	MOR-DOR inv ag 38 | OPRM1-D1 inv cf inactive | HTR5A inv ctr2 inactive
Cc1cc(C)c(S(=O)(=O)ON2C(=O)c3ccccc3C2=O)cc1C	none
C[n+]1c2n(c3ccccc31)N=C(c1cc(C(C)(C)C)c(O)c(C(C)(C)C)c1)CS2	MOR-DOR inv ag 32 | OPRM1-D1 inv cf 51 | HTR5A inv ctr2 inactive
COc1cccc(COc2nc3c(c(=O)n(C)c(=O)n3C)n2C)c1	none
C=CCn1cnc2scc(-c3ccc(C)cc3)c2c1=O	none
O=C(Nc1c(C(=O)O)[nH]c2ccccc12)NC1CCCCC1	MOR-DOR inv ag 32 | OPRM1-D1 inv cf inactive | HTR5A inv ctr2 inactive
NC(=O)c1ccccc1NCC(=O)c1ccc(Cl)cc1	MOR-DOR inv ag 46 | OPRM1-D1 inv cf inactive | HTR5A inv ctr2 inactive
CC(C)NC(=O)Nc1cccc2c1O[C@H](CN(C)C(=O)Nc1ccccc1)[C@@H](C)CN([C@H](C)CO)C2=O	none
COc1ccc(C(=O)N2CC(=O)N(CCc3ccccc3)C(=O)C2)cc1OC	none
N#C/C(=C\c1ccncc1)c1nc2ccccc2c(=O)[nH]1	MOR-DOR inv ag 33 | OPRM1-D1 inv cf inactive | HTR5A inv ctr2 inactive
Nc1ccc2c(c1)CC(=O)c1ccccc1S2	MOR-DOR inv ag 45 | OPRM1-D1 inv cf inactive | HTR5A inv ctr2 inactive
COc1cccc(CNC(=O)Cc2ccc(-c3ccccc3)cc2)c1	none
O=C(Nc1ccccc1C(=O)O)c1ccccc1	none
CC(C)C(=O)NCc1cc(-c2ccccc2)no1	none
CC(C)C1OC2c3cccc4cccc(c34)C2N1c1ccccc1 (stereo not drawn)	MOR-DOR inv ag 65 | OPRM1-D1 inv cf inactive | HTR5A inv ctr2 inactive
Cc1ccc([N+](=O)[O-])cc1N=C1C(=O)Nc2ccccc21	MOR-DOR inv ag 50 | OPRM1-D1 inv cf inactive | HTR5A inv ctr2 inactive
COC/C=C/C1=CC2=CC(=O)C(C)(OC(=O)c3cnc4ccccc4n3)C(=O)C2=CN1CC1CC1 (stereo not drawn)	none
CCCCC(=O)NC(=S)NNC(=O)CCc1ccccc1	MOR-DOR inv ag 39 | OPRM1-D1 inv cf inactive | HTR5A inv ctr2 inactive
CCn1c(C)nnc1SCC(=O)Nc1ccc(Cl)cc1	none
CC(C)[C@H](NC(=O)c1ccccc1F)C(=O)NC1CCCCC1	none
Cn1c(=O)[nH]c(=O)c2c1nc(Br)n2C/C=N/Nc1ccccc1	MOR-DOR inv ag 35 | OPRM1-D1 inv cf inactive | HTR5A inv ctr2 inactive
COc1cc(OC)c2c(-c3ccccc3)cc(=O)oc2c1C(CCN1CCCC(C)C1)c1ccc(N(C)C)cc1 (stereo not drawn)	none
Cc1ccc(Cl)c2c1NC(=O)C2(O)CC(=O)c1ccc(Br)cc1 (stereo not drawn)	MOR-DOR inv ag 30 | OPRM1-D1 inv cf inactive | HTR5A inv ctr2 inactive
Cc1noc(C)c1C(=O)NNc1ccc(C(C)C)cc1	none
COc1ccc(C2c3ccc(O)cc3Oc3ncn4nc(-c5ccccn5)nc4c32)cc1OC (stereo not drawn)	none
COc1ccc(C[C@@H]2OC3(C=CC(=O)C=C3)O[C@H]2Cc2ccc(OC)cc2)cc1	MOR-DOR inv ag 39 (no result: beta cell repl) | OPRM1-D1 inv cf inactive | HTR5A inv ctr2 inactive
Cc1cccc(OCc2nnc(SC(C)C(=O)Nc3ccc(N4CCOCC4)cc3)o2)c1 (stereo not drawn)	none
Cn1cnc([N+](=O)[O-])c1S(=O)(=O)Oc1cccc2ccccc12	none (no result: beta cell repl)
Cc1ccc(N=C2C(=O)Nc3ccccc32)cc1C	MOR-DOR inv ag 43 | OPRM1-D1 inv cf inactive | HTR5A inv ctr2 inactive
NC(=O)CN1C(=O)C(O)(CC(=O)c2ccccc2O)c2ccccc21 (stereo not drawn)	MOR-DOR inv ag 43 (no result: beta cell repl) | OPRM1-D1 inv cf 43 | HTR5A inv ctr2 inactive
O=C(CN1C(=O)C2C3CC(C(Br)C3Br)C2C1=O)OCC(=O)c1cccc([N+](=O)[O-])c1 (stereo not drawn)	MOR-DOR inv ag 60.9 | OPRM1-D1 inv cf 37.8 | HTR5A inv ctr2 inactive
Cc1cc(O)c(/C=N/Nc2ccc(Cl)cc2)c(=O)o1	MOR-DOR inv ag 46.3 | OPRM1-D1 inv cf inactive | HTR5A inv ctr2 inactive
Oc1ccc(-c2cnc3ccccc3n2)cc1	none
CCOc1ccc(N=C2C(=O)N(CN3CCOCC3)c3ccccc32)cc1	MOR-DOR inv ag 67 | OPRM1-D1 inv cf 49 | HTR5A inv ctr2 inactive
CC(=O)Nc1ccc(NC(=O)CCC(=O)OCC(=O)c2ccc(C)c([N+](=O)[O-])c2)cc1	HTR5A inv ag 21, MOR-DOR inv ag 57 | OPRM1-D1 inv cf 36 | HTR5A inv ctr2 inactive
O=C(NC1CCCCC1)C(c1ccccn1)N(C(=O)c1csnn1)c1ccccc1F (stereo not drawn)	none
Cc1cc(C)c2oc(C(=O)N3CCN(C)CC3)cc(=O)c2c1	none
COc1ccccc1Nc1nc(N)nc(CCl)n1	none
